Assay results from PubChem BioAssay (NCI).
This is part of a sample that, as a whole, favours compounds with a hit. Of some 83,000 tested, about 20% had one in any assay.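 Percent growth is the endpoint: 0 to 100 indicates growth inhibition (40 means 60% inhibition), 0 means no net growth, and negative values indicate cell death.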 Active and inactive are the calls of the source. The calls were made as follows: active = growth percent below 10; inactive = the rest.

System: MDA-MB-468 breast
Experiment: NCI-60 one-dose screen, 48 h (100 = growth as untreated, 0 = no growth, -100 = all killed)
Conditions: 10 µM unless noted

Row | SMILES | growth
1 | C[C@@H](Nc1c(C#N)cnc2ccc(-c3cnc(Cl)c(NS(C)(=O)=O)c3)cc12)c1ccccc1 | -36% (active)
2 | C=CCn1c(SCC(=O)Nc2ccc(C(=O)/C=C/c3cc(OC)c(OC)c(OC)c3)cc2)nnc1-c1cc(OC)c(OC)c(OC)c1 | 26.1% (inactive)
3 | Nc1nc(N)c2[nH]cnc2n1 | 69.9% (inactive)
4 | Cc1nn(-c2ccccc2)c(Cl)c1C(CC(=O)c1ccc(Cl)cc1)CC(=O)c1ccc(Cl)cc1 | 87.7% (inactive)
5 | Cc1ccc(C(C)C)c(OCc2ccc(C(=O)N/N=C/c3cccc(O)c3O)cc2)c1 | 75.7% (inactive)
6 | O=c1c2sc3ncccc3c2nnn1-c1ccccc1 | 104% (inactive)
7 | c1ccn2nnnc2c1 | 107% (inactive)
8 | CCOC(=O)/C=C1\S/C(=N\Nc2cc(=O)[nH]c3ccc(Cl)cc23)N(c2ccccc2)C1=O | 80.8% (inactive)
9 | COc1cccc(-c2cc(C(=O)Nc3ccc(/C=C/c4ccc(OC5CCN(C)CC5)cc4)cc3)ccc2OC)c1 | -36.4% (active)
10 | CCCCNC(=O)Oc1ccc(/C(=C(/CC)Cc2ccccc2)c2ccc(OCCCN(C)C)cc2)cc1 | 72.9% (inactive)
11 | CCCCOc1nc2c(C)cccc2cc1-c1cc(-c2ccc(Cl)cc2)nc(-c2ccc(Cl)cc2)c1 | 102% (inactive)
12 | COc1ccc(-c2cc(-c3c(C)oc4cc5occc5c(OC)c4c3=O)nc(N)c2C#N)cc1OC | 76.2% (inactive)
13 | N#CCc1cccc2ccccc12 | 112% (inactive)
14 | CCCCCCn1c(-c2ccc(C(=O)O/N=C(\N)c3ccc4c(c3)OCO4)cc2)nc(-c2ccccc2)c1-c1ccccc1 | 43.4% (inactive)
15 | Nc1ncnc2c1ncn2C1(CO)OCC(O)C(O)C1O (stereo not given) | 108% (inactive)
16 | Clc1ccc2c(NCCCNc3nc(-n4ccnc4)nc4ccccc34)ccnc2c1 | 53.3% (inactive)
17 | N#C/C(=C\c1ccc(-c2cccc(C(F)(F)F)c2)o1)c1nc(-c2ccco2)cs1 | -37% (active)
18 | Cc1cc(C)n(C(=O)c2nn(-c3ccc(Cl)cc3)cc2O)n1 | 64.6% (inactive)
19 | COc1cc(C)cc2oc3oc(=O)c(-c4nc5ccccc5s4)cc3c(=O)c12 | 104% (inactive)
20 | COC(=O)Nc1nc2ccc(C(=O)c3cccc(I)c3)cc2[nH]1 | 2.93% (active)

Row | SMILES | growth
21 | C/C(=C(/c1ccccc1)c1ccc(OCC(O)CNCCN2CCOCC2)cc1)c1ccccc1 (stereo not given) | 53.1% (inactive)
22 | COc1ccc(/C=N\Nc2nc(SCC(C)C)nc(-c3ccc(OC)cc3)c2C#N)cc1 | 71.8% (inactive)
23 | O=C(Nc1cc(Cl)cc2c1-c1ccc(Cl)cc1C2O)C(Cl)Cl (stereo not given) | -3.77% (active)
24 | OC(c1ccc(Cl)cc1)(c1ccc(Cl)cc1)C(O)(c1ccc(Cl)cc1)c1ccc(Cl)cc1 | 12.6% (inactive)
25 | COc1cc2c(cc1OC)CC[N+](CCC[N+](C)(C)C)=C2 | 103% (inactive)
26 | CN1CCN(Cc2ccc(NC(=O)c3cncc(C#Cc4cnc(N)c5ccncc45)c3)cc2C(F)(F)F)CC1 | 35.5% (inactive)
27 | COc1cc(/C=C/C(=O)/C=C/c2cc3ccc(Cl)cc3n(Cc3ccccc3)c2=O)ccc1O | -42.8% (active)
28 | CCCCCCCCCCCCCCCCCCSC(=N)N | 67.8% (inactive)
29 | COc1ccc(COc2ccc(/C=C3/C(=O)Nc4cc(Cl)ccc43)cc2)cc1 | 93.4% (inactive)
30 | O=C(Nc1ccc(-n2cc(-c3ccncc3)c(-c3ccc(O)c(Cl)c3)n2)cc1)Nc1ccc(Cl)c(C(F)(F)F)c1 | -6.63% (active)
31 | CCOc1cccc(/C(N)=N/C(N)=N/c2nc3ccccc3s2)c1 | 85.6% (inactive)
32 | Cc1nnc(NC(=O)c2nc(S(=O)(=O)Cc3ccc(F)cc3)ncc2Cl)s1 | -15.1% (active)
33 | COc1ccc(/C=C/C(=O)Nc2cccnc2Nc2ccc(F)cc2)cc1 | 84% (inactive)
34 | O=C1/C(=C/c2cccs2)CCC/C1=C\c1cccs1 | -45.5% (active)
35 | COc1ccc(-n2nnc(C(=O)O)c2-c2cc(OC)c(OC)c(OC)c2)cc1 | 102% (inactive)
36 | O=C(Cn1c2ccccc2c2ccncc21)N/N=C/c1c[nH]c2ccccc12 | 43.4% (inactive)
37 | CC(C)Cc1cc(CNC(=O)C2[C@H]3CN(C(=O)c4ccccc4)C[C@@H]23)nn1-c1ccccc1 (stereo not given in full) | 88.9% (inactive)
38 | O=c1[nH]nc(-c2ccc(Br)cc2)cc1Cc1ccc(O)cc1 | 107% (inactive)
39 | C#Cc1cccc(Nc2ncnc3cc(OCCOC)c(OCCOC)cc23)c1 | -4.78% (active)
40 | O=C(NCCN1CCCC1)c1ccc(-c2nc3ccc4[nH]ncc4c3c3c2CCCC3)cc1 | -43.9% (active)
